In PubChem BioAssay (NCATS) one finds Potency data, which are given here for 40 molecules.

A number with no mark means an inactive call. Activity calls are given as the source filed them. The rule behind the calls is not given here.
Potency is the fitted concentration of half-maximal effect.

This assay concerns HIV-1 nucleocapsid protein NCp7 (binding to TG oligonucleotide). Briefly: HIV Nucleocapsid (AID 346).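 Note: potency is for inhibitors that block NC binding and lower polarization.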 To be noted: HIV-1 NC / fluorescein-TGTGTGTG probe, fluorescence polarization. The protocol:
NCGC Assay Overview: HIV-1 nucleocapsid protein (HIV-1 NC) is a small (6.5 kDa) basic zinc-finger protein which participates in packaging of viral genomic RNA. The spacing and metal-chelating residues (3 Cys, 1 His) of the Cys-X2-Cys-X4-His-X4-Cys Zn fingers are conserved among all known retroviruses (J. Med. Chem. 1998, 41, 1371-1381). HIV-1 NC was assayed for its binding to the consensus sequence single-stranded 5'-TGTGTGTG. […] High salt was included to increase the stringency of binding and inhibitor screen. Reducing agents and zinc were present to stabilize the nucleocapsid zinc-finger protein.
NCGC Assay Protocol Summary: Buffer. Hepes pH 7.5, 250mM NaCl, 1uM ZnCl2. 0.004% polyethylene glycol 20000. TCEP (100 uM) and 2-Mercaptoethanol (5 mM), added fresh the day of the experiment. Reagents/Controls. 10 nM TG4xF only in columns 3 and 4 as negative control. 10 nM TG4xF/100 nM HIV-1 NC in columns 1, 2, 5-48. Titration of control compound NSC-13778 (from 20 mM, then 1:2) pin-transferred to column 2. Assay Steps. Two uL of reagents were dispensed to 1536-well Kalypsys black plates. The plates were centrifuged for 1 min at 1000 rpm. Compounds and controls (20 nL) were transferred via Kalypsys PinTool. The plates were incubated for 1 hr at room temperature, and then read on ViewLux (Perkin-Elmer). High-throughput CCD imager using fluorescein polarization filter set and 45 seconds exposure time.
Background: Polarisation of emitted light reports the rotation of a fluorescent probe.
For the molecule `Cc1cnc(CNc2ccnc(-c3ccc(N(C)C)cc3)n2)cn1`, the Potency was above 20 µM.
Take `Cc1noc(C)c1-c1cc(N(C)Cc2ccco2)ncn1`: the Potency was above 20 µM.
As for `COc1cccc(-c2nc(NCc3cnc(C)cn3)c3ccccc3n2)c1`, the Potency is above 20 µM.
Then `CCNc1ncc2nc(-c3ccc(OC)cc3)c(=O)n(Cc3cccc(OC)c3)c2n1`, with 4.61 µM (active).
On to `Cc1cnc(CNc2ncnc3ccc(-c4ccoc4)cc23)cn1`, for which the Potency is above 20 µM.
As for `COc1ccc(-n2c(=O)c(C)nc3cnc(N4CCOCC4)nc32)cc1`, the Potency is above 20 µM.
Regarding `CN(C)Cc1ccccc1-c1cncnc1Nc1ccc(F)cc1`, the Potency is above 20 µM.
For the molecule `CN(C)C(=O)c1ccc(-c2ccc3ncnc(N(C)C)c3c2)cc1`, the Potency was above 20 µM.
As for `COCCn1c(=O)c(-c2cccc(C#N)c2)nc2cnc(Nc3ccccc3)nc21`, the Potency is 5.18 µM (active).
In the case of `COc1ccc(-n2c(=O)c(-c3cccs3)nc3cnc(OC)nc32)cc1`, the Potency was above 20 µM.
Consider `CN(C)c1ccc(-c2nc(NCCc3cnc[nH]3)c3ccccc3n2)cc1`, for which the Potency was above 20 µM.
Then `O=c1c(-c2ccc(F)cc2)nc2cnc(N3CCOCC3)nc2n1Cc1ccc(F)cc1`, with above 20 µM.
Take `O=C(c1ccco1)N1CCC[C@@]2(CCN(C(c3ccccc3)c3ccccc3)C2)C1`: the Potency is above 20 µM.
For the molecule `FC(F)(F)c1ccccc1-c1nccc(NCc2cccs2)n1`, the Potency was above 20 µM.
Next, `COCC(=O)N1CCC2(CCN(Cc3cc(C(F)(F)F)cc(C(F)(F)F)c3)CC2)CC1`: above 20 µM; `N#CCCn1c(=O)c(-c2cccc(C#N)c2)nc2cnc(N3CCOCC3)nc21`: above 20 µM.
On to `Cc1cnc(CNc2cc(-c3c(C)noc3C)ncn2)cn1`, for which the Potency is above 20 µM.
`CCNc1ncc2nc(C)c(=O)n(C)c2n1`: the Potency was above 20 µM.
As for `CN(C)c1ccc(-c2nc(N(C)Cc3ccco3)c3ccccc3n2)cc1`, the Potency was above 20 µM.
For `N#Cc1cccc(-c2nc(Nc3ccccc3)c3ccccc3n2)c1`, the Potency was above 20 µM.
`COc1ccccc1CN1CCCC2(CCN(C(=O)c3cnccn3)CC2)C1`: the Potency was above 20 µM.
In the case of `CC(=O)NCCNc1nc(-c2ccc(N(C)C)cc2)nc2ccccc12`, the Potency is above 20 µM.
Regarding `FC(F)(F)c1cc(CN2CCCC3(CCNCC3)C2)cc(C(F)(F)F)c1`, the Potency is above 20 µM.
As to `O=S(=O)(c1ccccc1)N1CCC2(CCN(c3cccc(-c4ccccc4)c3)CC2)CC1`, the Potency was above 20 µM.
On to `COc1ccc(C(=O)N2CCC3(CCCN(c4ccc(-c5ccccc5)cc4)C3)CC2)cc1`, for which the Potency is above 20 µM.
Take `Clc1ccccc1-c1cncnc1NCc1cccs1`: the Potency is above 20 µM.
Then `O=C(Oc1ccccc1)N1CCC2(CC1)CN(c1ccccc1)C2`, with above 20 µM.
Turning to `Cc1ccccc1-c1cc(NCc2ccccc2)ncn1`, the Potency is above 20 µM.
Then `N#Cc1ccc(CN2CCC3(CC2)CCN(C(=O)c2cc(C(F)(F)F)cc(C(F)(F)F)c2)CC3)cc1`, with above 20 µM; and `O=C(c1cc(C(F)(F)F)cc(C(F)(F)F)c1)N1CCC[C@@]2(CCN(Cc3nccs3)C2)C1`, with above 20 µM; and `COC(=O)N1CCC2(CCN(Cc3ccc(C#N)cc3)CC2)CC1`, with above 20 µM.
`Cc1ccccc1-c1nc(NCCN2CCOCC2)c2ccccc2n1`: the Potency is above 20 µM.
As for `CN(C)C(=O)c1ccc(-c2cncnc2NCc2ccccc2)cc1`, the Potency is above 20 µM.
With `COc1ncc2nc(-c3ccc(F)cc3)c(=O)n(-c3ccccc3)c2n1`, the Potency was above 20 µM.
`CN(C)c1ncc2ncc(=O)n(Cc3cccs3)c2n1`: the Potency was above 20 µM.
Next, `CN1CCCC2(CCN(C(=O)c3cccn3C)CC2)C1`: above 20 µM; `COCC(=O)N1CCC2(CCCN(C(=O)Nc3ccc(OC)cc3)C2)CC1`: above 20 µM.
Take `CC(C)CN1CCCC2(CCN(C(=O)c3cccc(F)c3)CC2)C1`: the Potency is above 20 µM.
For `O=C(c1cccc(F)c1)N1CCC2(CCCN(Cc3nccs3)C2)CC1`, the Potency is above 20 µM.
For the molecule `O=C(Nc1ccccc1)N1CC2(CCN(C(=O)c3cc(C(F)(F)F)cc(C(F)(F)F)c3)CC2)C1`, the Potency was above 20 µM.
